Results filed as inconclusive are left out. Calls of active or inactive are those of the source. Unless noted, calls follow the shape of the dose curve; as a rule, active = well fitted curve in either direction with a large enough effect (not every such curve was filed as active); inconclusive = small, poorly fitted or top-dose-only effect, or another doubt; inactive = flat fitted curve, though single readings scatter.
What was measured:
[1] = target: Lysosomal acid glucosylceramidase (Homo sapiens) (UniProt P04062); assay: Glucocerebrosidase-p2 (AID 348; in the data active = potency below about 10 µM; also: potency is read from the fitted curve at half-maximal effect); settings: purified GBA, blue fluorogenic substrate, 40 min
Lysosomal acid glucosylceramidase (Homo sapiens), sequence (P04062 whole entry, looked up): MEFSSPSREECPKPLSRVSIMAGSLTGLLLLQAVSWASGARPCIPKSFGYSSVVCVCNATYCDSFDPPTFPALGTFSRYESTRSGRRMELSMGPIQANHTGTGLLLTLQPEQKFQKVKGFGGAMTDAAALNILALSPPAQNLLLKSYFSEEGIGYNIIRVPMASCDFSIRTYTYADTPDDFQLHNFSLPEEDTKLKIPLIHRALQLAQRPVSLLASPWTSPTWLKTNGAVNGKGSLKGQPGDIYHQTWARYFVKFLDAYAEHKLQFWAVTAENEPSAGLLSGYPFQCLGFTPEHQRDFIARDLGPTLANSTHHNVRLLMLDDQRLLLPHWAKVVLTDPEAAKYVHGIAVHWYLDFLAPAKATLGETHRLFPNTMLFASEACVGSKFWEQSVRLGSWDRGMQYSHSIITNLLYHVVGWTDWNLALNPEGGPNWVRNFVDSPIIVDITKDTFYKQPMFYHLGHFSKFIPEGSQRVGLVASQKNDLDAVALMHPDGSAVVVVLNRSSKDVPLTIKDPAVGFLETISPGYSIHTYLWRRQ
Summary of the method: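 Compounds titrated from 0.6 nM upwards against 0.2 nM enzyme in pH 5.9 citric acid/KH2PO4, taurocholate, tween-20; blue fluorogenic substrate 80 uM, 40 min room temperature, stopped and read Ex 365/Em 440 for AC50.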

[2] = AP1 Signaling Pathway (AID 357); settings: ME-180 AP-1-bla reporter, EGF-induced, beta-lactamase ratio, 5 h; at 7.69 µM (top of the series) unless noted; also: % is scaled to controls: 0 for no effect and ±100 for the full control effect
Summary of the method: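 ME-180 cells with beta-lactamase reporter under AP-1 response element, stimulated with EC50 EGF; compounds tested in titration series, 5 h at 37 °C. CCF4 substrate added 2.5 h at room temperature; 460/530 nm emission ratio gave %activity and AC50.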

[3] = NFAT Signaling Pathway (AID 444); settings: Jurkat NFAT-bla M1, carbachol, beta-lactamase ratio, 5 h; at 7.69 µM (top of the series) unless noted;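 also: carbachol stimulus at about its EC50 of 1 µM final; % is scaled to controls: 0 for no effect and ±100 for the full control effect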
Summary of the method: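 Jurkat cells with NFAT-driven β-lactamase reporter and co-expressed M1 receptor, stimulated with carbachol (final 1 uM, ~EC50), compound titration, 5 h at 37 °C. CCF4 loaded 1 h at RT; 460/530 nm ratio gave %activity and AC50.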

[4] = Stat Signaling Pathway (AID 446); settings: ME-180 SIE beta-lactamase reporter, IL-6 stimulated, 5 h; at 7.69 µM (top of the series) unless noted;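 also: ME-180 cervical cancer cells given 40 pM IL-6 alongside compound; SIE-controlled beta-lactamase reporter measured as 460/530 nm FRET emission ratio; % is scaled to controls: 0 for no effect and ±100 for the full control effect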
Summary of the method: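 IL-6/STAT signaling read in ME-180 cells via an SIE beta-lactamase reporter. Stimulus was 40 pM IL-6 (its AC50) for 5 hrs, so both activation and inhibition register.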

[5] = target: Glucocorticoid receptor (Homo sapiens) (UniProt P04150); assay: GR-EFC Redistribution (AID 451; calls by dose curve; also: potency is read from the fitted curve at half-maximal effect); settings: CHO-K1 GR-EFC translocation, beta-gal luminescence, 2 h
Glucocorticoid receptor (Homo sapiens), sequence (P04150 whole entry, looked up, the tested form may be a part): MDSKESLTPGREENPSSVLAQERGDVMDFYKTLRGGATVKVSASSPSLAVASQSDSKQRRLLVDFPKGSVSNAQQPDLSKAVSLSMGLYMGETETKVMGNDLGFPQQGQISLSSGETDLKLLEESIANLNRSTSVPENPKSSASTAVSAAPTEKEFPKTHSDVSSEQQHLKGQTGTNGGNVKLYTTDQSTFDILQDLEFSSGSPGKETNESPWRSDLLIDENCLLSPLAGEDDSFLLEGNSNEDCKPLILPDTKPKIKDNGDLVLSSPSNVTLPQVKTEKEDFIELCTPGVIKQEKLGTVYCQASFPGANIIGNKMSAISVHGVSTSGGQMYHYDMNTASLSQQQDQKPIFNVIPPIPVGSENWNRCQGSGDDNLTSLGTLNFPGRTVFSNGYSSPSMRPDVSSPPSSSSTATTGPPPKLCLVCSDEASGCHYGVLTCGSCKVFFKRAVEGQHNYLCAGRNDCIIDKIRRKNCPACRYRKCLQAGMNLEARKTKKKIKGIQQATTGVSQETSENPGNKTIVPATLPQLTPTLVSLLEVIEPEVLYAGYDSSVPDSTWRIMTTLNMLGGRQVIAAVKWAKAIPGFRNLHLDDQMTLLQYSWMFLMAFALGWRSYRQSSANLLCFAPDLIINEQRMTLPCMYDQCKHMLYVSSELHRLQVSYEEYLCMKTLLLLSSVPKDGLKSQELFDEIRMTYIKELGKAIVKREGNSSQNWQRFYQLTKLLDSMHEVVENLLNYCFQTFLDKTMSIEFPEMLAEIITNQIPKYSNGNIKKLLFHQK
Summary of the method: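 CHO-K1 cells expressing nuclear EA and GR-ED fragments of b-gal; compounds titrated up to 46 uM final, 2 h at 37 C. GR nuclear translocation read as complemented b-gal luminescence after 1 h RT detection.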

[6] = target: Mitogen-activated protein kinase 10 (Mus musculus) (UniProt Q61831); assay: JNK3 AlphaScreen Assay (AID 530); settings: JNK3 lysate, c-Jun phosphorylation; series mostly up to 57.1 µM;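 also: kinase came from lysate of stimulated human HepG2 cells; signal reports phosphorylation of biotinylated GST-cJun 1-79 at Ser73 with 10 µM ATP; % is scaled to controls: 0 for no effect and ±100 for the full control effect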
Summary of the method: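 qHTS format: compounds tested as titrations against IL-1beta/TNF-alpha-activated HepG2 lysate JNK3 with biotin-GST-cJun substrate and 10 uM ATP at room temperature. Loss of anti-phospho-cJun AlphaScreen signal indicates inhibition.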

[7] = target: 3',5'-cyclic-AMP phosphodiesterase 4B (Homo sapiens) (UniProt Q07343); assay: qHTS Assay for Inhibitors of PDE-IV (AID 607; active = well fitted activation curve with a large enough effect in the main read-out, with a control signal flat, not every such curve was filed as active; also: % of control where 0% means no effect); settings: HEK293 ACTOne CNG channel cells, membrane potential fluorescence; series mostly up to 22.9 µM
3',5'-cyclic-AMP phosphodiesterase 4B (Homo sapiens), sequence (Q07343 whole entry, looked up): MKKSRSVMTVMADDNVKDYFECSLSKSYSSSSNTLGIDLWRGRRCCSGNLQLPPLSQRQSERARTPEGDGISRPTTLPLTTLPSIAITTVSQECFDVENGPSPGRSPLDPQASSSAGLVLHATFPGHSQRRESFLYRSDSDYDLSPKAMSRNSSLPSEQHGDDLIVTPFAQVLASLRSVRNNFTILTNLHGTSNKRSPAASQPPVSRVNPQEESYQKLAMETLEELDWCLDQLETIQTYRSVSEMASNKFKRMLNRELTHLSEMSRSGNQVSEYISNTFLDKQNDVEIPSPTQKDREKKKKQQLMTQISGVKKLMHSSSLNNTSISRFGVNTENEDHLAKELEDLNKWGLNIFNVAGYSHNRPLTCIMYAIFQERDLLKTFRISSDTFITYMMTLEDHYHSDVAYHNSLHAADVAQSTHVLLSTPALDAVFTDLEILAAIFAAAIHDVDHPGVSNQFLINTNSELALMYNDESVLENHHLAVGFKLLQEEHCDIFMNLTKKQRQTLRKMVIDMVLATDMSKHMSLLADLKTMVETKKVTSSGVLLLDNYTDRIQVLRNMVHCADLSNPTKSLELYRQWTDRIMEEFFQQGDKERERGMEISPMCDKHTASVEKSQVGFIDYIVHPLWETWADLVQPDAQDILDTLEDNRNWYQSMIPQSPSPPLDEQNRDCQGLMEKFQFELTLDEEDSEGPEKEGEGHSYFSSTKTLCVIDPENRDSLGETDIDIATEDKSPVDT
Summary of the method: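 Live HEK293 cells with a modified cyclic nucleotide-gated (CNG) channel report intracellular cAMP via membrane-potential dye fluorescence (ex 535/em 590 nm). Endogenous PDE-IV was targeted. Compounds were tested at up to 22.9 uM final; RO 20-1724 100 uM served as control.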

[8] = qHTS Assay for Lipid Storage Modulators (AID 1519; calls by dose curve); settings: Drosophila S3 cells, BODIPY lipid droplet/cell ratio, laser cytometry, cells loaded with oleic acid; for activity change, negative = inhibition: at 57.5 µM (top of the series)
Summary of the method: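 Cells seeded at 5,000 per well were treated with compounds over a concentration series and loaded with oleic acid (400 uM, as added). Lipid droplet fluorescence (488 nm excitation, 500-530 nm channel) was read by laser-scanning cytometry and normalized to 20 uM Triacsin C.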

[9] = Primary qHTS for small molecule stabilizers of the endoplasmic reticulum resident proteome: Secreted ER Calcium Modulated Protein (SERCaMP) assay (AID 1508630; active = well fitted curve in the direction sought with a large enough effect; an effect the other way counts as inactive or inconclusive; also: % is scaled to controls: 0 for no effect and ±100 for the full control effect); settings: SH-SY5Y GLuc-SERCaMP (Gaussia luciferase released on ER calcium loss) secretion, thapsigargin, luminescence; series mostly up to 38.4 µM
Summary of the method: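 GLuc-SERCaMP-expressing SH-SY5Y cells, pretreated 16 h with compound, are challenged with thapsigargin to empty ER calcium stores; after 4 h, coelenterazine is added directly to the medium and luminescence is imaged.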

[10] = target: Glucocorticoid receptor (Homo sapiens) (UniProt P04150); assay: GR-GFP Redistribution (AID 450;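 active = compounds whose dose series gives a full or clear partial fitted curve of increased nuclear translocation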; also: potency is read from the fitted curve at half-maximal effect); settings: U2OS GR-GFP nuclear translocation, laser cytometry, 2 h
[11] = Confirmation and Secondary Assay for Modulators of Hemoglobin Beta Chain Splicing at IVS2 654 locus (AID 910; active = well fitted curve in the direction sought with a large enough effect; an effect the other way counts as inactive or inconclusive;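 also: HeLa cells stably carrying EGFP split by mutant beta-globin IVS2-654 intron; % of control where 0% means no effect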); settings: HeLa EGFP-654 splicing reporter, GFP fluorescence, 48 h; series mostly up to 38.3 µM
Summary of the method: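 HeLa cells stably expressing EGFP interrupted by β-globin IVS2-654 intron, seeded overnight in Opti-MEM/2% FCS, then treated 2 days at 37 °C. Restored splicing read as total peak GFP intensity per well by laser scanning cytometry (488 nm excitation, 500–520 nm emission); 500 nM antisense PNA as control.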

[12] = Confirmation and Secondary Assay for Modulators of Hemoglobin Beta Chain Splicing at IVS2 705 locus (AID 930; active = well fitted curve in the direction sought with a large enough effect; an effect the other way counts as inactive or inconclusive;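 also: HeLa cells stably expressing the EGFP-705 splicing reporter; GFP fluorescence per well restored by corrected splicing of the IVS2-705 intron in EGFP; % of control where 0% means no effect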); settings: HeLa EGFP-705 splicing reporter, GFP fluorescence, 48 h; series mostly up to 38.3 µM
Summary of the method: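 HeLa IVS2-705 EGFP reporter cells, 500/well, compound 2 d at 37C; correct splicing yields fluorescent EGFP. Control: 500 nM antisense PNA. Read-out: total peak GFP intensity.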

[13] = target: Ubiquitin carboxyl-terminal hydrolase 1 (Homo sapiens) (UniProt O94782); assay: Inhibitors of USP1/UAF1: Pilot qHTS (AID 504865; active = well fitted curve in the direction sought with a large enough effect; an effect the other way counts as inactive or inconclusive;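 also: rhodamine fluorescence freed from ubiquitin-rhodamine substrate followed over time; top concentration of the series differs between compounds; % is scaled to controls: 0 for no effect and ±100 for the full control effect; nearly all actives have a fitted effect of over 35% in size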); settings: purified USP1/UAF1, Ub-rhodamine cleavage fluorescence; series mostly up to 54.9 µM
Ubiquitin carboxyl-terminal hydrolase 1 (Homo sapiens), sequence (O94782 whole entry, looked up): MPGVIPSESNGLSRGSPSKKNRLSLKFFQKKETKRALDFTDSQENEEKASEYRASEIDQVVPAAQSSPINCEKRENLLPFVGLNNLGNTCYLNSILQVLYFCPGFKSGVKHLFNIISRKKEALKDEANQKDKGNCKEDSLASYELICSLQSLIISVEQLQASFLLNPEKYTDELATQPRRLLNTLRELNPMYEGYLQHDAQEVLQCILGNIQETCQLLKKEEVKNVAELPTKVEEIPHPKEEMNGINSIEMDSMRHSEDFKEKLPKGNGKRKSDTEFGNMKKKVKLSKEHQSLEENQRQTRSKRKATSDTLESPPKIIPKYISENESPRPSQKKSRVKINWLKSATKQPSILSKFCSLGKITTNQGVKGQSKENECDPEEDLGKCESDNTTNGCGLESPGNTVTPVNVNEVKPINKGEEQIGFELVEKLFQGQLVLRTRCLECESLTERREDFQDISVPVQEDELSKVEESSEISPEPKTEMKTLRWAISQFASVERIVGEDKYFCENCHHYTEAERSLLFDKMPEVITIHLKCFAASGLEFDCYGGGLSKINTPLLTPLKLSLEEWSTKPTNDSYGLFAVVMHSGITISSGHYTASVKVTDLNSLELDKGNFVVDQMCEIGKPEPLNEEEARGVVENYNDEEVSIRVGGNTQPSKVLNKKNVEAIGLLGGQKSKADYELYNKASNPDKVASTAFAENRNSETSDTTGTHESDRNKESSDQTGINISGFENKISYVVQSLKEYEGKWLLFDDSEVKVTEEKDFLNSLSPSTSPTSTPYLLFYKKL
Summary of the method: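 USP1/UAF1 complex at 1 nM preincubated 15 min at room temperature with compound, then Ub-Rho substrate added at 150 nM final. Fluorescence (480/540 nm) read kinetically in 50 mM HEPES pH 7.8, 0.5 mM EDTA, 1 mM TCEP, 0.1 mg/ml BSA, 0.01% Tween-20.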

[14] = target: Cytochrome P450 2D6 (Homo sapiens) (UniProt P10635); assay: qHTS Assay for Inhibitors and Substrates of Cytochrome P450 2D6 (AID 891; active = well fitted curve in the direction sought with a large enough effect; an effect the other way counts as inactive or inconclusive; also: potency is read from the fitted curve at half-maximal effect; nearly all actives have a fitted effect of over 60% in size); settings: recombinant CYP2D6, luciferin-ME EGE luminescence; series mostly up to 57.1 µM
Cytochrome P450 2D6 (Homo sapiens), sequence (P10635 whole entry, looked up): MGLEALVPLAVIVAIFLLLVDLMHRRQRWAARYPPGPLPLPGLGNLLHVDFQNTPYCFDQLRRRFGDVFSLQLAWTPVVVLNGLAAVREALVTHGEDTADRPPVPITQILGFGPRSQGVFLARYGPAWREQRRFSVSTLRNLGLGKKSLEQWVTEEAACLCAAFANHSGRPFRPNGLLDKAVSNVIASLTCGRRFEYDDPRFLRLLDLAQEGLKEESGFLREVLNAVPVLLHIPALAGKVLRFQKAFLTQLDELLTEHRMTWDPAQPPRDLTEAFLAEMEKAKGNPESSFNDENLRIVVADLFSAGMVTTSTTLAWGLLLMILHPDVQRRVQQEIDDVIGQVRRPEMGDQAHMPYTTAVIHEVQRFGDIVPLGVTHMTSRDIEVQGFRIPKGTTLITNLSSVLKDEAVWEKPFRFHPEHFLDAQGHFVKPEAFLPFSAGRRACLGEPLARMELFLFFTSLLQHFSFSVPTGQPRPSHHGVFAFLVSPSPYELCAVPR
Summary of the method: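 Human CYP2D6 (5 nM) with 30 uM Luciferin-ME EGE (at Km) in 100 mM KPO4, compound preincubated 10 min, then NADPH regeneration system for 60 min at room temperature. Luciferin read by luminescence; normalized to 1.43 uM quinidine.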

[15] = qHTS Assay for Identification of Small Molecule Agonists for Hypoxia Response Element Signaling Pathway (AID 914; active = well fitted activation curve with a large enough effect in the signal ratio, with a control signal flat, not every such curve was filed as active; the % refers to the signal ratio; also: % of control where 0% means no effect); settings: ME-180 (cervical carcinoma) HRE-bla reporter, beta-lactamase ratio, CoCl2, 17 h; activation: stronger effect = higher value
Summary of the method: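 HRE-bla ME-180 assay for agonist-like enhancement of an EC50 CoCl2 stimulus: 17 h at 37 degrees Celsius, CCF4 for 2.5 h, ratiometric 460/530 nm signal converted to %Activity and fitted to AC50.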

[16] = target: Cytochrome P450 3A4 (Homo sapiens) (UniProt P08684); assay: qHTS Assay for Activators of Cytochrome P450 3A4 (AID 885; active = well fitted curve in the direction sought with a large enough effect; an effect the other way counts as inactive or inconclusive; also: nearly all actives have a fitted effect of over 65% in size); settings: recombinant CYP3A4, Luciferin-PPXE luminescence, 60 min; series mostly up to 57.1 µM
Cytochrome P450 3A4 (Homo sapiens), sequence (P08684 whole entry, looked up): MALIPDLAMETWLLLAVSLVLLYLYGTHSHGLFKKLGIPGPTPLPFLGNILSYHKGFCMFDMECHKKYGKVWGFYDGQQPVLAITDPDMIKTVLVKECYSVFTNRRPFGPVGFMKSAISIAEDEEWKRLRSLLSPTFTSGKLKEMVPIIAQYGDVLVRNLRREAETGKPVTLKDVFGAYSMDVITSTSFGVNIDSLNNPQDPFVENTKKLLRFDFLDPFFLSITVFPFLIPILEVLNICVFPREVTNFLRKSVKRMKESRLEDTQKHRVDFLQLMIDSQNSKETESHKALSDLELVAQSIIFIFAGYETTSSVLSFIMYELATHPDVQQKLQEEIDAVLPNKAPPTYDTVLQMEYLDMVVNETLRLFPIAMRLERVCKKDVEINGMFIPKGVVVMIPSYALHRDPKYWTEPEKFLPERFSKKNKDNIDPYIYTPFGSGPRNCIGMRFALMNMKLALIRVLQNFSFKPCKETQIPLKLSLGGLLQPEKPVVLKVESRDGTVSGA
Summary of the method: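 Quantitative HTS format: compounds preincubated with 20nM human CYP3A4 and Luciferin-PPXE substrate at KM, reaction started by NADPH regeneration, stopped after 60 min, luciferase luminescence read 20 min later.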

[17] = measured here: cell count channel max response
[18] = measured here: lipid channel max response

CS(=O)(=O)N1CCC2(CC1)CN(C(=O)Nc1cccc(F)c1)C2
24.9%: max response [8, 18]
15.2%: max response [8, 17]
inactive: Potency [1] > 11.4 µM | activity change, negative = inhibition [2] 0.393% | activity change, negative = inhibition [3] 3.65% | activity, negative = inhibition [4] 13.3% | Potency [5] > 46 µM | Potency [6] | Potency [7] | activity change, negative = inhibition [8] 5.56% | outcome [9]

CN(C)C(=O)c1ccc(-c2ccc3ncnc(NC4CCNCC4)c3c2)cc1
16.5%: max response [8, 18]
inactive: Potency [1] > 11.4 µM | activity change, negative = inhibition [2] -6.93% | activity change, negative = inhibition [3] 7.8% | activity, negative = inhibition [4] 14.8% | Potency [10] > 46 µM | Potency [5] > 46 µM | Potency [6] | Potency [7] | Potency [11] | outcome [12] | activity change, negative = inhibition [8] 6.36% | Potency [13] | outcome [9]
9.43%: max response [8, 17]

CN(C)Cc1ccccc1-c1cc(N(C)C)ncn1
inactive: Potency [1] > 11.4 µM | activity change, negative = inhibition [2] -1.87% | activity change, negative = inhibition [3] -11.7% | activity, negative = inhibition [4] 7.42% | Potency [10] > 46 µM | Potency [5] > 46 µM | Potency [6] | Potency [7] | Potency [11] | activation [15] 5.79% | outcome [12] | activity change, negative = inhibition [8] 5.84% | Potency [13] | outcome [9]
12%: max response [8, 18]
active: Potency [14] 1.26 µM
8.47%: max response [8, 17]

O=C(c1csnn1)N1CCC2(CC1)CN(c1ncccn1)C2
inactive: Potency [1] > 11.4 µM | activity change, negative = inhibition [2] 13.2% | activity change, negative = inhibition [3] 16.9% | activity, negative = inhibition [4] 1.44% | Potency [5] > 46 µM | Potency [6] | Potency [7] | activity change, negative = inhibition [8] 0.698% | outcome [9]
-0.721%: max response [8, 17]
1.07%: max response [8, 18]

O=S(=O)(c1ccccc1)N1CCC2(CCN(c3cccc(-c4ccccc4)c3)CC2)CC1
24.9%: max response [8, 18]
inactive: Potency [1] > 11.4 µM | activity change, negative = inhibition [2] -5.65% | activity change, negative = inhibition [3] -3.11% | activity, negative = inhibition [4] -8.83% | Potency [5] > 46 µM | Potency [6] | Potency [7] | activity change, negative = inhibition [8] 5.8% | outcome [9]
17.8%: max response [8, 17]

Cc1noc(C)c1-c1nc(NCc2cccnc2)c2ccccc2n1
21%: max response [8, 18]
inactive: Potency [1] > 11.4 µM | activity change, negative = inhibition [2] 2.83% | activity change, negative = inhibition [3] -10.7% | activity, negative = inhibition [4] -14.2% | Potency [10] > 46 µM | Potency [5] > 46 µM | Potency [6] | Potency [11] | outcome [12] | activity change, negative = inhibition [8] 11.8% | outcome [9]
12.2%: max response [8, 17]

Cn1cccc1C(=O)N1CCC[C@@]2(CCN(c3ncccn3)C2)C1
-6.2%: max response [8, 17]
inactive: Potency [1] > 11.4 µM | activity change, negative = inhibition [2] -1.25% | activity change, negative = inhibition [3] -9.56% | activity, negative = inhibition [4] -1.27% | Potency [5] > 46 µM | Potency [6] | Potency [7] | activity change, negative = inhibition [8] 1.1% | outcome [9]
-1.14%: max response [8, 18]

CS(=O)(=O)N1CCC2(CC1)CN(Cc1ccccc1)C2
inactive: Potency [1] > 11.4 µM | activity change, negative = inhibition [2] -4.28% | activity change, negative = inhibition [3] -8.71% | activity, negative = inhibition [4] -7.57% | Potency [5] > 46 µM | Potency [6] | Potency [7] | activity change, negative = inhibition [8] 3.83% | outcome [9]
15%: max response [8, 18]
6.73%: max response [8, 17]

COc1ncc2nc(-c3ccccc3)c(=O)n(C[C@H]3CCCO3)c2n1
14.7%: max response [8, 18]
inactive: Potency [1] > 11.4 µM | activity change, negative = inhibition [2] -19.2% | activity change, negative = inhibition [3] -13.8% | activity, negative = inhibition [4] 0.632% | Potency [10] > 9.22 µM | Potency [5] > 46 µM | Potency [6] | Potency [7] | Potency [16] | activity change, negative = inhibition [8] 1.51% | outcome [9]
9.98%: max response [8, 17]

Cc1ccccc1-c1cc(-n2ccnc2)ncn1
7.52%: max response [8, 17]
17.5%: max response [8, 18]
inactive: Potency [1] > 11.4 µM | activity change, negative = inhibition [2] -7.76% | activity change, negative = inhibition [3] -6.87% | activity, negative = inhibition [4] 15.7% | Potency [10] > 46 µM | Potency [5] > 46 µM | Potency [6] | Potency [7] | Potency [11] | activity change, negative = inhibition [8] 9.66% | Potency [13] | outcome [9]

O=C(Nc1ccccc1)N1CC[C@@]2(CCCN(C(=O)c3csnn3)C2)C1
-5.15%: max response [8, 17]
6.65%: max response [8, 18]
inactive: Potency [1] > 11.4 µM | activity change, negative = inhibition [2] -13.6% | activity change, negative = inhibition [3] 9.61% | activity, negative = inhibition [4] 0.432% | Potency [5] > 46 µM | Potency [6] | activity change, negative = inhibition [8] 6.56% | outcome [9]

O=c1c(-c2cc(F)cc(F)c2)nc2cncnc2n1Cc1ccc(F)cc1
-5.87%: max response [8, 17]
-11%: max response [8, 18]
inactive: Potency [1] > 11.4 µM | activity change, negative = inhibition [2] -2.14% | activity change, negative = inhibition [3] -15.1% | activity, negative = inhibition [4] -0.133% | Potency [10] > 9.22 µM | Potency [5] > 46 µM | Potency [6] | Potency [7] | Potency [16] | activity change, negative = inhibition [8] -8.57% | outcome [9]

CC(C)CN1CC[C@@]2(CCCN(C(=O)c3cccc(F)c3)C2)C1
13.4%: max response [8, 17]
19.5%: max response [8, 18]
inactive: Potency [1] > 11.4 µM | activity change, negative = inhibition [2] -9.55% | activity change, negative = inhibition [3] -0.696% | activity, negative = inhibition [4] 6.14% | Potency [5] > 46 µM | Potency [6] | Potency [7] | activity change, negative = inhibition [8] 1.5% | outcome [9]

From PubChem BioAssay (NCATS)
